Bioassay records deposited in PubChem by The Scripps Research Institute Molecular Screening Center.
SF1 inhibitor: inhibitors of human SF-1, primary screen, cell-based, CHO-K1, Gal4-SF-1 LBD, luciferase luminescence | CHO-K1 Gal4-SF-1 LBD luciferase reporter | inhibition, % at 10 µM | hit rate 0.55% among 65,000 | Steroidogenic factor 1 (Homo sapiens), Q13285;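 active = inhibition above the mean inhibition of all tested compounds plus 3 SD, cut at about 48% in these data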;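 also: 0% = SF-1 transfected cells with DMSO and 100% = mock-transfected cells lacking SF-1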
Target sequence (Q13285 whole entry, looked up, the tested form may be a part): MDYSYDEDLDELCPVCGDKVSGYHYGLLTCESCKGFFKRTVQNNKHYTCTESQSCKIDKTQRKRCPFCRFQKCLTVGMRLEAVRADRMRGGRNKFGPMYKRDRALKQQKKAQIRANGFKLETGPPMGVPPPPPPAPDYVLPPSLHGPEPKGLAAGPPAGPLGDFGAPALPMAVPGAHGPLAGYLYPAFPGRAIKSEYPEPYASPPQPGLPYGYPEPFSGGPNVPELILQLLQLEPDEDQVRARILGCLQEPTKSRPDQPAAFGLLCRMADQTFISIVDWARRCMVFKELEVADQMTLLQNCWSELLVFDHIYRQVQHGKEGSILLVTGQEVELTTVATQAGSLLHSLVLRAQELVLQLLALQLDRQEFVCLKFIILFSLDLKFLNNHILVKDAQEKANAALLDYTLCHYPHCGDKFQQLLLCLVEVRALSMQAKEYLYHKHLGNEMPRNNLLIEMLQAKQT
Active calls of the source: *. Shown is part of a subset that was picked to be rich in hits.

SMILES | SF1 inhibitor
Fc1ccc2nc3[nH]c4ccccc4c3nc2c1 | -90
Cn1c(SCC(=O)Nc2sc3c(c2C#N)CCC3)nnc1C1COc2ccccc2O1 (stereo not drawn) | -4
CCOc1cc(N2CCOCC2)c(OCC)cc1NC(=O)CSc1cccc[n+]1[O-] | -8
CCOc1ccccc1-n1c(SCC(=O)Nc2ccc(CC)cc2)nc2n[nH]c(C)c2c1=N | 84*
O=C(NCc1ccccn1)C1CC(=O)N(C2CCCC2)C1 (stereo not drawn) | -8
CCOc1cccc(-c2nnc(SCC(=O)Nc3ccc(OC)c(OC)c3)n2N)c1 | 11
Cc1c(C(=O)N2CCOCC2)sc2nc(-c3ccccc3)cn12 | -82
CCCNC(=O)c1cc(-c2ccc(Br)cc2)on1 | -58
CCN=C1SC(C(=O)Nc2cccc(OCC)c2)CC(=O)N1CC (stereo not drawn) | 24
Nc1c(C(=O)NC2CCCC2)sc2nc(-c3cccs3)ccc12 | -60
COc1ccc(C(=O)Nc2nnc(C(F)(F)F)s2)cc1 | -57
CCc1c(C)nc2ncnn2c1NCCc1ccc(OC)cc1 | 85*
CCOC(=O)N1CCC(NC(=O)c2cnn3cccnc23)CC1 | -16
COc1ccc(C(=O)Nn2c(SCC(=O)NCC3CCCO3)nc3ccccc3c2=O)cc1 (stereo not drawn) | 67*
Nc1nonc1C(=O)NCCNCc1cc(Br)ccc1OCc1ccc(F)cc1 | 57*
CCN(CC)CCn1c(NCc2cccc(OC)c2)nc2ccccc21 | 3
CC1=C(C(=O)Nc2ccccn2)C(c2cccnc2)n2nnnc2N1 (stereo not drawn) | -9
O=C(COC(=O)CSCC(=O)N1CCCCC1)Nc1ccc(Cl)cc1 | 5
CCC(OC(=O)c1ccco1)C(=O)NCc1ccco1 (stereo not drawn) | 13
O=C1NCCCC1C(=O)NCCN1C(=O)CCC1=O (stereo not drawn) | -16
CC(C)N(C=O)C1(C(=O)NC2CCCCC2)CCCCC1 | 0
O=C(NCCC1=CCCCC1)NC1CCCCC1 | -20
Cc1ccc(-c2nnn(CC(=O)N(Cc3ccco3)C(C(=O)NC(C)(C)C)c3cccs3)n2)o1 (stereo not drawn) | 14
CCc1ccc(C(=O)NCc2cccs2)s1 | -70
CCc1nc(NCc2ccccn2)c2oc3ccccc3c2n1 | 14
SMILES | SF1 inhibitor
Fc1ccc(OCc2nn3cnnc3s2)cc1 | 12
O=C(Nc1ccccc1F)c1ccncc1 | 5
O=C(Nc1nccs1)c1ccc(COc2ccccc2Br)o1 | -60
CC(C)(C)c1ccc(-c2conc2N)cc1 | -52
CCOCCCNC(=O)CS(=O)(=O)Cc1nc(-c2cccc(OC)c2)oc1C | -6
COc1ccc2sc(NC(=O)CC(C)C)nc2c1 | -66
Cc1ccc(S(=O)(=O)Nc2cccc3ncccc23)s1 | 91*
COc1ccc(-c2noc(CCCOc3ccccc3)n2)cc1OC | 11
O=C(OCc1nc2ccccc2s1)C1CCN(C2=NS(=O)(=O)c3ccccc32)CC1 | -53
CC(NC(=O)c1cc2ccccc2o1)c1cccs1 (stereo not drawn) | -11
NC(=O)C1CCN(CCC(=O)Nc2cccc(Cl)c2)CC1 | 0
CCOc1ccc(C(C)=O)cc1CSc1nnc(-c2cccs2)n1CC1CCCO1 (stereo not drawn) | 7
CCCCSC1=C(C#N)C(c2ccccc2C)C(C(=O)OCC)C(=O)N1 (stereo not drawn) | 1
CCc1ccc(-c2cn3nc(C)c(C)nc3n2)cc1 | 81*
Cc1ccc(Nc2cc(C)nn2-c2nc(C)cc(=O)[nH]2)cc1 | 96*
CC(NC(=O)Nc1nnc(C(F)(F)F)s1)(C(F)(F)F)C(F)(F)F | 94*
CCc1ccc2oc(-c3cc(N=Cc4cccc(OC)c4O)ccc3O)nc2c1 | 51*
COc1ccc(C(=O)Nn2c(SCC(=O)NCc3ccco3)nc3ccccc3c2=O)cc1 | 62*
Cc1ccc2c(c1)nnn2C1CCN(S(=O)(=O)c2ccc(C(=O)N3CC(C)CC(C)C3)cc2)CC1 (stereo not drawn) | -24
CCN(CC)C(=O)c1cc(-c2ccc(Br)cc2)on1 | -56
COc1ccc(NC(=O)NCCCN2CCN(c3cc(C)ccc3C)CC2)cc1 | 49*
CC1CCc2c(sc(NC(=O)c3noc4c3CCCC4)c2C(N)=O)C1 (stereo not drawn) | -50
CC(C)Cn1c(N)c(C(=O)CSc2ccc3c(c2)OCCO3)c(=O)n(C)c1=O | 69*
COc1ccc(N(CC(=O)NC2CCCCC2)S(=O)(=O)c2cccnc2)cc1 | 8
Nc1nc(N)c2sc3nc4c(cc3c2n1)CCC4 | -57
SMILES | SF1 inhibitor
Cc1nc(NCCc2cnc[nH]2)c2oc3ccccc3c2n1 | 2
c1ccc(-c2nc3ccccc3s2)nc1 | -60
O=C(COc1ccc(Cl)cc1Cl)NC1CCSC1=O (stereo not drawn) | -58
CCc1nnc(NC(=O)CSc2nc(C)c3c(c2C#N)CCCC3)s1 | -55
CN=c1scc(C)n1/N=C/c1ccc(O)cc1O | 52*
O=C(Nc1cccc(-c2nc3ccccc3[nH]2)c1)c1ccco1 | -28
COc1ccc(-n2ncc3c(N(C)C4CCCCC4)ncnc32)cc1 | 74*
COc1cc(C)nc(Oc2ccc(=O)[nH]n2)n1 | -5
O=C(NCc1nnc(SCC(=O)N2CCC(Cc3ccccc3)CC2)o1)c1ccccc1F | -2
CCn1cc(Br)c(C(=O)Nc2ccc(F)c(Cl)c2)n1 | -35
CCOc1ccc(NS(=O)(=O)c2ccc(SC)cc2)cc1 | 0
O=C(CC(=O)c1ccccc1)Nc1ccc2c(c1)OCCO2 | -61
Nc1nc(CSc2ccccn2)nc(Nc2ccccc2)n1 | -58
Clc1ccc(OCc2nc(-c3ccncc3)no2)c(Cl)c1 | -86
c1ccc(/N=C2\N=C(Nc3ccccn3)c3ccccc32)nc1 | 86*
O=C(O)c1ccc2c(c1)C(=O)N(Cc1ccccc1)C2=O | -5
COCCCN(C(C)=O)c1nc(-c2ccc(OC)cc2)cs1 | -98
CCn1c(SCC(=O)NCCOc2ccccc2)nc2ccccc2c1=O | 7
COc1ccccc1NC(=O)C1=C(C)Nc2nc(CCCO)nn2C1c1ccc2c(c1)OCO2 (stereo not drawn) | -12
CCCc1nnc(NC(=O)CCC(=O)N2CCCCCC2)s1 | 8
CC1(C)C2CCC1(C)C(OC(=O)CSc1nc(N)cc(=O)[nH]1)C2 (stereo not drawn) | -10
Cc1noc(C(=O)Nc2ccc3c(c2)OCO3)c1Cl | -61
c1ccc2c(c1)CCN(c1nc3cc4c(cc3s1)OCCO4)C2 | 60*
Cc1ccc(OCC(=O)Nc2ccc(N3CCOCC3)cc2)cc1 | -2
O=C(CSc1ccccn1)N1CCN(c2ccccc2)CC1 | -1
SMILES | SF1 inhibitor
CCCN1C=CC(=C2C(=O)c3ccccc3C2=O)C=C1 | 93*
Cc1ccc(-n2c(=O)cc(N3CCCCCC3)[nH]c2=O)cc1 | -6
CCOC(=O)N1CCC(c2nc(C)sc2C(=O)O)CC1 | -20
Cc1cc(C)n(-c2nc(NC(C)C)nc(NC(C)C)n2)n1 | 53*
Cc1ccc2cc(CCNC(=O)c3ccco3)c(=O)[nH]c2c1C | -63
CCCC12CN3CC(C)(CN(C1)C3c1ccc(OC(C)C)cc1)C2=O (stereo not drawn) | 8
CCOc1ccc(NC(=O)c2ccccc2OC)cc1 | -73
